According to PubChem BioAssay (Tox21):
Several values for one entry are separate records, joined by “and”; a condition that tells them apart may be missing. Equal values may be shown once. Records with an inconclusive call do not appear. A call without a number means that no potency is given here. Some compounds were tested as several samples or in several runs, with calls that do not always agree. Activity calls are given as the source filed them. Unless noted, calls come from the whole dose curve; as a rule, active = well fitted curve in the direction sought with a large enough effect in the repeat runs; inconclusive = weak or mixed curves; inactive = no such curve, though single readings can be large; an effect the other way counts as inactive or inconclusive.

Tests used:
[1] = qHTS assay to identify small molecule antagonists of the peroxisome proliferator-activated receptor delta (PPARd) signaling pathway - cell viability counter screen (AID 743213); note: nearly all actives have a fitted effect of over 50% in size; note: potency is the fitted concentration of half-maximal effect
Outline: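 Luminescence from CellTiter-Glo, added after the bla read and incubated 30 min at room temperature, gives viability of HEK293H PPARd-bla cells exposed to compounds for 17 h at 37 C with 300 nM L165041.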

[2] = target: Peroxisome proliferator-activated receptor delta (Homo sapiens) (UniProt Q03181); assay: qHTS assay to identify small molecule antagonists of the peroxisome proliferator-activated receptor delta (PPARd) signaling pathway (AID 743215; active = well fitted inhibition curve with a large enough effect in the signal ratio in the repeat runs, not every such curve was filed as active; the % refers to the signal ratio;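 note: cells stimulated with agonist L165041 at 300 nM final during compound exposure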; note: potency is the fitted concentration of half-maximal effect)
Outline: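 PPARd UAS-bla HEK293H cells were pre-incubated 5 h at 37 C, then given test compounds in DMSO plus agonist L165041 (300 nM final). After 17 h at 37 C, beta-lactamase FRET substrate was added; fluorescence read after 2 h at room temperature.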

[3] = qHTS assay to identify small molecule agonists of the farnesoid-X-receptor (FXR) signaling pathway - cell viability counter screen (AID 743218); note: nearly all actives have a fitted effect of over 45% in size; note: potency is the fitted concentration of half-maximal effect
Outline: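 FXR-UAS-bla HEK 293T cells, plated 5 h at 37 C, were exposed to compounds for 16 h at 37 C. CellTiter-Glo was then added to the same wells as the bla readout; luminescence read after 30 min at room temperature.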

[4] = qHTS assay to identify small molecule antagonists of the farnesoid-X-receptor (FXR) signaling pathway - cell viability counter screen (AID 743221; active = well fitted cell-killing curve with a large enough effect in the repeat runs, not every such curve was filed as active; note: nearly all actives have a fitted effect of over 50% in size; note: potency is the fitted concentration of half-maximal effect)
Outline: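 GeneBLAzer FXR-UAS-bla HEK 293T cells, compound plus chenodeoxycholic acid (50 uM final), 16 h at 37 C. CellTiter-Glo added to the same wells after the beta-lactamase read; luminescence read after 30 min at room temperature as viability.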

[5] = qHTS assay to identify small molecule agonists of the vitamin D receptor (VDR) signaling pathway - cell viability counter screen (AID 743224); note: nearly all actives have a fitted effect of over 50% in size; note: potency is the fitted concentration of half-maximal effect; for activity change, negative = cytotoxicity: series mostly up to about 63 µM
Outline: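 VDR-bla cells were preincubated 4 h at 37C/5% CO2, then exposed to compounds for 16 h. After the 2 h room-temperature bla FRET read, CellTiter-Glo was added to the same wells and luminescence read after 30 min.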

[6] = qHTS assay to identify small molecule antagonists of the vitamin D receptor (VDR) signaling pathway - cell viability counter screen (AID 743225); note: nearly all actives have a fitted effect of over 50% in size; note: potency is the fitted concentration of half-maximal effect
Outline: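 VDR-UAS-bla HEK 293T cells were plated and incubated 4 h at 37C, then dosed with compound plus 3 nM (final) 1-alpha,25-dihydroxyvitamin D3 for 16 h. After the 2 h beta-lactamase read, viability in the same wells was read as CellTiter-Glo luminescence after 30 min at room temperature.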

[7] = qHTS assay to identify small molecule agonists of the NFkB signaling pathway - cell viability counter screen (AID 1159515; calls by dose curve; note: nearly all actives have a fitted effect of over 55% in size; note: potency is the fitted concentration of half-maximal effect; for activity, negative = cytotoxic: series mostly up to about 61 µM)
Outline: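 NFkB-bla ME-180 cells, 2,000/well, were plated overnight at 37 C, 5% CO2, then exposed to compounds in DMSO for 5 hr. After the bla FRET read, CellTiter-Glo was added to the same wells; luminescence was read after 30 min at room temperature.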

[8] = qHTS assay to identify small molecule agonists of the endoplasmic reticulum stress response signaling pathway - cell viability counter screen (AID 1159517; calls by dose curve; note: nearly all actives have a fitted effect of over 50% in size; note: potency is the fitted concentration of half-maximal effect;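 for activity change, negative = cytotoxicity: HeLa cells carrying an ER stress response element beta-lactamase reporter; series mostly up to about 61 µM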)
Outline: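 ESRE-bla HeLa cells, 1,500 per well, seeded overnight then treated with compounds for 5 hr at 37 C. After the beta-lactamase read, viability in the same wells is measured by CellTiter-Glo luminescence after 30 min at room temperature.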

[9] = qHTS assay to identify small molecule antagonists of the retinoid-related orphan receptor gamma (ROR-gamma) signaling pathway - cell viability counter screen (AID 1159520); note: nearly all actives have a fitted effect of over 50% in size; note: potency is the fitted concentration of half-maximal effect
Outline: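 Tet-on ROR gamma CHO cells were given compounds for 2 hr, then doxycycline hyclate at 1 uM final, and incubated 16 hr at 37 C. Viability was measured as ATP content by CellTiter-Glo luminescence.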

[10] = target: Nuclear receptor ROR-gamma (Homo sapiens) (UniProt P51449); assay: qHTS assay to identify small molecule antagonists of the retinoid-related orphan receptor gamma (ROR-gamma) signaling pathway (AID 1159521; note: nearly all actives have a fitted effect of over 50% in size; note: potency is the fitted concentration of half-maximal effect;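 for activity change, negative = inhibition: CHO cells with doxycycline inducible ROR-gamma driving an RORE luciferase reporter; top concentration of the series differs between compounds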)
Outline: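 Tet-on ROR-gamma CHO cells with ROR response element-luciferase reporter; compounds added 2 hr before 1 uM doxycycline induction, then 16 hr at 37 C. Antagonism scored as decreased ONE-Glo luminescence.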

[11] = qHTS assay to identify small molecule agonists of the AP-1 signaling pathway - cell viability counter screen (AID 1159525; calls by dose curve; note: nearly all actives have a fitted effect of over 55% in size; note: potency is the fitted concentration of half-maximal effect)
Outline: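 AP-1-bla ME-180 cells in Opti-MEM with 0.5% dialyzed FBS, compound exposure 5 h at 37 C in 15-point titration. Viability read in the same wells as ATP content by CellTiter-Glo luminescence, normalised to tetra-n-octylammonium bromide and DMSO controls.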

[12] = qHTS assay to identify small molecule agonists of the AP-1 signaling pathway (AID 1159526; calls by dose curve)
[13] = target: Bile acid receptor (Homo sapiens) (UniProt Q96RI1); assay: qHTS assay to identify small molecule antagonists of the farnesoid-X-receptor (FXR) signaling pathway (AID 743217; active = well fitted inhibition curve with a large enough effect in the signal ratio in the repeat runs, not every such curve was filed as active; the % refers to the signal ratio)
Outline: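 FXR-UAS-bla HEK 293T cells pre-incubated 5 h at 37 °C, then exposed to compounds with chenodeoxycholic acid (50 uM final) for 16 h at 37 °C. Beta-lactamase reporter read by LiveBLAzer B/G FRET substrate fluorescence after 2 h at room temperature.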

[14] = qHTS assay to identify small molecule agonists of the peroxisome proliferator-activated receptor delta (PPARd) signaling pathway - cell viability counter screen (AID 743211); note: nearly all actives have a fitted effect of over 55% in size; note: potency is the fitted concentration of half-maximal effect
Outline: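 PPARd-bla HEK293H cells (3000/well) were pre-incubated 5 h at 37 C, then exposed to compound for 17 h at 37 C. After 2 h with LiveBLAzer substrate, CellTiter-Glo was added to the same wells; luminescence read after 30 min at room temperature.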

[15] = target: Bile acid receptor (Homo sapiens) (UniProt Q96RI1); assay: qHTS assay to identify small molecule agonists of the farnesoid-X-receptor (FXR) signaling pathway (AID 743220; active = well fitted activation curve with a large enough effect in the signal ratio in the repeat runs, not every such curve was filed as active; the % refers to the signal ratio)
Outline: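 Beta-lactamase reporter under UAS control in GeneBLAzer FXR HEK 293T cells (5000/well) measured with LiveBLAzer FRET substrate after 2 h at room temperature. Compound exposure lasted 16 h at 37C.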

[16] = target: Vitamin D3 receptor (Homo sapiens) (UniProt P11473); assay: qHTS assay to identify small molecule agonists of the vitamin D receptor (VDR) signaling pathway (AID 743222; calls by dose curve)
Outline: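 VDR-bla cells were plated 4 h at 37C/5% CO2, then exposed to compounds in DMSO for 16 h. After LiveBLAzer B/G FRET substrate addition and 2 h at room temperature, beta-lactamase reporter fluorescence was read.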

[17] = target: Vitamin D3 receptor (Homo sapiens) (UniProt P11473); assay: qHTS assay to identify small molecule antagonists of the vitamin D receptor (VDR) signaling pathway (AID 743223; active = well fitted inhibition curve with a large enough effect in the signal ratio in the repeat runs, not every such curve was filed as active; the % refers to the signal ratio; note: potency is the fitted concentration of half-maximal effect)
Outline: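 VDR-bla cells were treated with compound plus 3 nM final 1alpha,25-dihydroxyvitamin D3 for 16 h at 37C. Beta-lactamase reporter read by B/G FRET substrate fluorescence after 2 h at room temperature. qHTS format.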

[18] = target: Retinoic acid receptor RXR-alpha (Homo sapiens) (UniProt P19793); assay: qHTS assay to identify small molecule agonists of the RXR signaling pathway (AID 1159527; calls by dose curve; note: nearly all actives have a fitted effect of over 35% in size)
Outline: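 GeneBLAzer RXR-alpha-UAS-bla HEK 293T cells in 2% charcoal-stripped FBS medium were exposed to compounds for 16 hr at 37 C in agonist mode. Beta-lactamase reporter read as 460/530 nm FRET ratio after 2 hr substrate loading.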

[19] = target: Peroxisome proliferator-activated receptor delta (Homo sapiens) (UniProt Q03181); assay: qHTS assay to identify small molecule agonists of the peroxisome proliferator-activated receptor delta (PPARd) signaling pathway (AID 743212; calls by dose curve)
Outline: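 GeneBLAzer UAS-bla HEK293H cells carrying a PPARδ construct were exposed to compounds at 37 °C. Beta-lactamase activity was read by FRET fluorescence after 2 h at room temperature with LiveBLAzer B/G substrate.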

Chain of Vitamin D3 receptor (Homo sapiens) (P11473 whole entry, looked up): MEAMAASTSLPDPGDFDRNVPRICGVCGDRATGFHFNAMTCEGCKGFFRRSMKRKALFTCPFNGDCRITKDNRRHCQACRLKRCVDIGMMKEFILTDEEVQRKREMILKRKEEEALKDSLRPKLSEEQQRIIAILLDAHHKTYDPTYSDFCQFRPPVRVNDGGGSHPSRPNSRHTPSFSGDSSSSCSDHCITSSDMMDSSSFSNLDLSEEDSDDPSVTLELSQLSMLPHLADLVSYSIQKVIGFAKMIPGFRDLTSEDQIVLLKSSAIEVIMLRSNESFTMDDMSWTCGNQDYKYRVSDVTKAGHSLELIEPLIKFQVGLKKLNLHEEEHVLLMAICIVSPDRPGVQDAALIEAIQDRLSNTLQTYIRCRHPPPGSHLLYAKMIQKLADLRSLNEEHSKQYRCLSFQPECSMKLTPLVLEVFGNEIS
Chain of Bile acid receptor (Homo sapiens) (Q96RI1 whole entry, looked up): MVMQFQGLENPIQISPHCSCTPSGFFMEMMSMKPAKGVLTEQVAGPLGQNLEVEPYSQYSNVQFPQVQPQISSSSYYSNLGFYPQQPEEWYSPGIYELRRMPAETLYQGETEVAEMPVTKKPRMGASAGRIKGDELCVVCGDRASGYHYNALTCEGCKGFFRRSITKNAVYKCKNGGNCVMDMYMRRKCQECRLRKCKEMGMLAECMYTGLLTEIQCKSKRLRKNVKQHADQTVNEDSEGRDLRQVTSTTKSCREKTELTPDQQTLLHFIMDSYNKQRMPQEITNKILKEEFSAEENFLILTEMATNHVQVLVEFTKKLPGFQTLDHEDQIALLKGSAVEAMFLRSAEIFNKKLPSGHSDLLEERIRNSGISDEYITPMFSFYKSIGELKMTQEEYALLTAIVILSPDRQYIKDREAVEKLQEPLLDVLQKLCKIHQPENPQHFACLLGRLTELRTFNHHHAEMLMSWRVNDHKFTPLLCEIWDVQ
Chain of Peroxisome proliferator-activated receptor delta (Homo sapiens) (Q03181 whole entry, looked up): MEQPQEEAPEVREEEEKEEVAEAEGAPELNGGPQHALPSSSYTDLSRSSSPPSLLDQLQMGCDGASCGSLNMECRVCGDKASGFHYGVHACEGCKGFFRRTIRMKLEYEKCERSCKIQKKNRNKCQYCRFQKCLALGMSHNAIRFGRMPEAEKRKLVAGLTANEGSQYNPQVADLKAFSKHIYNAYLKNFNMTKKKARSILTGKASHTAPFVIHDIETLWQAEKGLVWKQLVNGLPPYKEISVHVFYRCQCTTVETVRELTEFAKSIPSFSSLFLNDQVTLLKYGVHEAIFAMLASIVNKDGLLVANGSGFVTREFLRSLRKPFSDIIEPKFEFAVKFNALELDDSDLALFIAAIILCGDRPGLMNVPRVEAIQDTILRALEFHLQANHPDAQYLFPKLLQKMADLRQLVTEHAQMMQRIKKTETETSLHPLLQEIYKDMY
Chain of Retinoic acid receptor RXR-alpha (Homo sapiens) (P19793 whole entry, looked up): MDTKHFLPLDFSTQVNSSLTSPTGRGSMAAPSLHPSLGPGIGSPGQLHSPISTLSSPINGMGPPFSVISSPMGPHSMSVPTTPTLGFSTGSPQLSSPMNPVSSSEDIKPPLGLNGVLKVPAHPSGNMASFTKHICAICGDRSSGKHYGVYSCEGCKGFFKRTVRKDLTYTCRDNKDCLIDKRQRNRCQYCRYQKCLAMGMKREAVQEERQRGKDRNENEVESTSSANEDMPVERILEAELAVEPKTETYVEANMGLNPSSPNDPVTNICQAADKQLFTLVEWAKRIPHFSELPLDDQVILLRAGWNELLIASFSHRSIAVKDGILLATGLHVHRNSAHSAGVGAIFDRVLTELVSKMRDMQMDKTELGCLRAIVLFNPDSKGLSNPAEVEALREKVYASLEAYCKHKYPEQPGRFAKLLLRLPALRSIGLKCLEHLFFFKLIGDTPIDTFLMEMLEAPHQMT

In the case of `Cc1cc(C)c(/C=C2\C(=O)Nc3ccccc32)[nH]1`, the Potency [1] is reported as “inactive”, the Potency [2] is reported as 15 µM (active) and the Potency [3] is reported as “inactive”. For the same compound, the Potency [4] was “inactive”, the Potency [5] was “inactive” and the Potency [6] was “inactive”. The Potency [7] was “inactive”, the Potency [8] was “inactive” and the Potency [9] was “inactive”. For the same compound, the Potency [10] was “inactive”, the Potency [11] was “inactive” and the Potency [12] was “inactive”.

For `Cc1cc(=O)oc2cc(O)cc(O)c12`, the Potency [1] was “inactive”, the Potency [13] was “inactive” and the Potency [3] was “inactive”. The Potency [4] was “inactive”, the Potency [5] was “inactive” and the Potency [6] was “inactive”. The Potency [7] was “inactive”, the Potency [8] was “inactive” and the Potency [9] was “inactive”. The Potency [10] was “inactive”, the Potency [11] was “inactive” and the Potency [12] was “inactive”.

For `CCCCCCCCCCCCCC[N+](C)(C)Cc1ccccc1`, the Potency [14] was 22.2 µM (active) and 21.1 µM (active), the Potency [1] was 22.2 µM (active) and 10.6 µM (active) and the Potency [13] was “inactive”. For the same compound, the Potency [3] was 23.7 µM (active), the Potency [15] was “inactive” and the Potency [4] was 49.7 µM (active). For the same compound, the Potency [16] was “inactive”, the Potency [17] was 44.3 µM (active) and the Potency [5] was 24.9 µM (active). For the same compound, the Potency [6] was 24.9 µM (active) and 16.9 µM (active), the Potency [7] was 49.7 µM (active) and the Potency [9] was 69.6 µM (active). For the same compound, the Potency [10] was 24.7 µM (active) and 26.6 µM (active) and 20 mM (active) and the Potency [11] was 23.9 µM (active).

For `O=C1c2ccccc2C(=O)N1SC1CCCCC1`, the Potency [3] was “inactive”, the Potency [15] was “inactive” and the Potency [4] was “inactive”. For the same compound, the Potency [16] was “inactive”, the Potency [5] was 54.9 µM (active) and the Potency [6] was 48.9 µM (active). The Potency [7] was “inactive”, the Potency [8] was 43.6 µM (active) and the Potency [9] was 48.5 µM (active) and 54.5 µM (active). The Potency [10] was 27.3 µM (active).

In the case of `NC[C@H]1O[C@H](O[C@H]2[C@H](O[C@@H]3O[C@H](CO)[C@@H](O)[C@H]3O)C(O)[C@H](N)C[C@@H]2N)[C@H](N)[C@@H](O)[C@@H]1O` (stereo partly drawn), the viability change, negative = cytotoxic [1] is reported as -6.55% [at 13.7 µM] (inactive), the viability change, negative = cytotoxic [3] is reported as 5.37% [at 13.2 µM] (inactive) and the activity change, negative = cytotoxicity [4] is reported as 8.66% [at 13.2 µM] (inactive). For the same compound, the activity change, negative = cytotoxicity [5] was -1.26% [at 13.2 µM] (inactive), the viability change, negative = cytotoxic [6] was -0.622% [at 6.95 µM] (inactive) and the activity, negative = cytotoxic [7] was 0.788% [at 6.95 µM] (inactive). The activity, negative = cytotoxicity [9] was 4.86% [at 8.39 µM] (inactive), the activity change, negative = inhibition [10] was 9.94% [at 8.39 µM] (inactive) and the viability change, negative = cytotoxic [11] was 9.44% [at 6.97 µM] (inactive). For the same compound, the activation [12] was -3.58% [at 6.97 µM] (inactive) and the activation [18] was 5.85% [at 6.98 µM] (inactive).

In the case of `CCC(C)n1ncn(-c2ccc(N3CCN(c4ccc(OC[C@H]5CO[C@](Cn6cncn6)(c6ccc(Cl)cc6Cl)O5)cc4)CC3)cc2)c1=O` (stereo partly drawn), the Potency [19] is reported as “inactive”, the Potency [1] is reported as 2.11 µM (active) and the Potency [2] is reported as “inactive”. The Potency [4] was “inactive”, the Potency [16] was “inactive” and the Potency [17] was “inactive”. The Potency [5] was “inactive”, the Potency [6] was “inactive” and the Potency [7] was “inactive”. The Potency [8] was “inactive”, the Potency [9] was “inactive” and the Potency [10] was 1.19 µM (active). For the same compound, the Potency [11] was “inactive” and the Potency [12] was “inactive”.

In the case of `O=C1OC2(c3ccc(O)cc3Oc3cc(O)ccc32)c2ccc(N=C=S)cc21`, the Potency [14] is reported as “inactive”, the Potency [1] is reported as “inactive” and the Potency [2] is reported as “inactive”. The Potency [3] was “inactive”, the Potency [4] was “inactive” and the Potency [5] was “inactive”. For the same compound, the Potency [6] was “inactive”, the Potency [7] was “inactive” and the Potency [9] was “inactive”. The Potency [10] was “inactive”, the Potency [11] was “inactive” and the Potency [12] was “inactive”.

With `C1CCC(SSC2CCCCC2)CC1` the Potency [1] was “inactive”, the Potency [2] was “inactive” and the Potency [4] was “inactive”. For the same compound, the Potency [16] was “inactive”, the Potency [5] was “inactive” and the Potency [6] was “inactive”. The Potency [7] was “inactive”, the Potency [9] was “inactive” and the Potency [10] was “inactive”. For the same compound, the Potency [11] was “inactive”, the Potency [12] was “inactive” and the Potency [18] was “inactive”.

In the case of `Cc1c(C)c2c(c(C)c1OC(=O)c1cccnc1)CC[C@@](C)(CCC[C@H](C)CCC[C@H](C)CCCC(C)C)O2`, the Potency [14] is reported as “inactive”, the Potency [19] is reported as “inactive” and the Potency [2] is reported as “inactive”. For the same compound, the Potency [3] was “inactive”, the Potency [4] was “inactive” and the Potency [16] was “inactive”. The Potency [17] was “inactive”, the Potency [6] was “inactive” and the Potency [7] was “inactive”. The Potency [9] was “inactive”, the Potency [10] was “inactive” and the Potency [11] was “inactive”. The Potency [12] was “inactive” and the Potency [18] was “inactive”.

For `CCCCCCCCCCCCCC[N+](C)(C)C`, the Potency [14] was 37.6 µM (active) and 24.5 µM (active) and 26.6 µM (active), the Potency [1] was 21.1 µM (active) and 6.16 µM (active) and the Potency [3] was 47.3 µM (active). For the same compound, the Potency [15] was “inactive”, the Potency [4] was 47.3 µM (active) and 29.8 µM (active) and the Potency [5] was 26.6 µM (active) and 19.5 µM (active). For the same compound, the Potency [6] was 26.6 µM (active) and 6.16 µM (active) and 23.9 µM (active), the Potency [7] was 54.9 µM (active) and the Potency [8] was 37.6 µM (active) and 34.6 µM (active) and 23.9 µM (active). For the same compound, the Potency [9] was 61.1 µM (active), the Potency [10] was 11.8 µM (active) and 24.3 µM (active) and 11.9 µM (active) and the Potency [11] was 42.2 µM (active) and 48.9 µM (active) and inactive.
